The full data set covers some 8,800 targets. This sample favours those with a hit. About 0.5% of all pairs of compound and target were hits. Values without a mark were called inactive.
Tests used:
Assay in all cases: log2 fold change, soluble protein after heating vs DMSO (PISA); higher = thermal stabilisation; K562 lysate, 10 uM; active = over 0.2 and 3.5 SD of the protein, either way, in both replicates (recomputed)
lapatinib = compound: CS(=O)(=O)CCNCc1ccc(-c2ccc3ncnc(Nc4ccc(OCc5cccc(F)c5)c(Cl)c4)c3c2)o1 [lapatinib]
How it was run: (§1)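 The values are log-two fold changes in thermal stability compared with solvent controls and come from duplicates. They were obtained by TMTpro 16plex LC-MS/MS, with channel sums equalised, on the supernatant after 21,000xg for 90 min. That supernatant came from crude K562 extract at 1 mg/mL protein treated with 10 μM compound for 30 min, heated for 3 min across 48°C-58°C, pooled and brought to 0.5% NP-40 at 4°C.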

pictilisib = compound: CS(=O)(=O)N1CCN(Cc2cc3nc(-c4cccc5[nH]ncc45)nc(N4CCOCC4)c3s2)CC1 [pictilisib]
How it was run: as §1

crizotinib = compound: C[C@@H](Oc1cc(-c2cnn(C3CCNCC3)c2)cnc1N)c1c(Cl)ccc(F)c1Cl [crizotinib]
How it was run: as §1

[1] = compound: C[C@H](C1=CC=C(C=C1)C(=O)NC2=C3C=CNC3=NC=C2)N
How it was run: as §1

duvelisib = compound: C[C@H](Nc1ncnc2nc[nH]c12)c1cc2cccc(Cl)c2c(=O)n1-c1ccccc1 [duvelisib]
How it was run: as §1

gandotinib = compound: Cc1cc(Nc2cc(CN3CCOCC3)c3nc(C)c(Cc4ccc(Cl)cc4F)n3n2)n[nH]1 [gandotinib]
How it was run: as §1

tozasertib = compound: Cc1cc(Nc2cc(N3CCN(C)CC3)nc(Sc3ccc(NC(=O)C4CC4)cc3)n2)n[nH]1 [tozasertib]
How it was run: as §1

doramapimod = compound: Cc1ccc(-n2nc(C(C)(C)C)cc2NC(=O)Nc2ccc(OCCN3CCOCC3)c3ccccc23)cc1 [doramapimod]
How it was run: as §1

bafetinib = compound: Cc1ccc(NC(=O)c2ccc(CN3CC[C@H](N(C)C)C3)c(C(F)(F)F)c2)cc1Nc1nccc(-c2cncnc2)n1 [bafetinib]
How it was run: as §1

[2] = compound: Cc1cccc(CC(=O)N2CCc3c2ccc(-c2cn(C)c4ncnc(N)c24)c3F)n1
How it was run: as §1

nilotinib = compound: Cc1cn(-c2cc(NC(=O)c3ccc(C)c(Nc4nccc(-c5cccnc5)n4)c3)cc(C(F)(F)F)c2)cn1 [nilotinib]
How it was run: as §1

[3] = compound: Cc1nc(Nc2n[nH]c3c2CN(C(=O)N[C@H](CN(C)C)c2ccccc2)C3(C)C)c2sccc2n1
How it was run: as §1

dasatinib = compound: Cc1nc(Nc2ncc(C(=O)Nc3c(C)cccc3Cl)s2)cc(N2CCN(CCO)CC2)n1 [dasatinib]
How it was run: as §1

[4] = compound: Cc1ncc(-c2ccnc(Nc3ccc(S(C)(=O)=O)cc3)n2)n1C(C)C
How it was run: as §1

[5] = compound: Cn1cc(-c2ccc3c(c2)CCN3C(=O)Cc2cccc(C(F)(F)F)c2)c2c(N)ncnc21
How it was run: as §1

quisinostat = compound: Cn1cc(CNCC2CCN(c3ncc(C(=O)NO)cn3)CC2)c2ccccc21 [quisinostat]
How it was run: as §1

tipifarnib = compound: Cn1cncc1[C@@](N)(c1ccc(Cl)cc1)c1ccc2c(c1)c(-c1cccc(Cl)c1)cc(=O)n2C [tipifarnib]
How it was run: as §1

[6] = compound: NC(=O)Nc1cc(-c2cccc(F)c2)sc1C(=O)N[C@H]1CCCNC1
How it was run: as §1

[7] = compound: NC(=O)c1cnc(N[C@@H]2CCCC[C@@H]2N)nc1Nc1cccc(-n2nccn2)c1
How it was run: as §1

[8] = compound: NC1(c2ccc(-c3nc4ccn5c(=O)[nH]nc5c4cc3-c3ccccc3)cc2)CCC1
How it was run: as §1

Sequence of UniProt O00329 (O00329 whole entry, looked up): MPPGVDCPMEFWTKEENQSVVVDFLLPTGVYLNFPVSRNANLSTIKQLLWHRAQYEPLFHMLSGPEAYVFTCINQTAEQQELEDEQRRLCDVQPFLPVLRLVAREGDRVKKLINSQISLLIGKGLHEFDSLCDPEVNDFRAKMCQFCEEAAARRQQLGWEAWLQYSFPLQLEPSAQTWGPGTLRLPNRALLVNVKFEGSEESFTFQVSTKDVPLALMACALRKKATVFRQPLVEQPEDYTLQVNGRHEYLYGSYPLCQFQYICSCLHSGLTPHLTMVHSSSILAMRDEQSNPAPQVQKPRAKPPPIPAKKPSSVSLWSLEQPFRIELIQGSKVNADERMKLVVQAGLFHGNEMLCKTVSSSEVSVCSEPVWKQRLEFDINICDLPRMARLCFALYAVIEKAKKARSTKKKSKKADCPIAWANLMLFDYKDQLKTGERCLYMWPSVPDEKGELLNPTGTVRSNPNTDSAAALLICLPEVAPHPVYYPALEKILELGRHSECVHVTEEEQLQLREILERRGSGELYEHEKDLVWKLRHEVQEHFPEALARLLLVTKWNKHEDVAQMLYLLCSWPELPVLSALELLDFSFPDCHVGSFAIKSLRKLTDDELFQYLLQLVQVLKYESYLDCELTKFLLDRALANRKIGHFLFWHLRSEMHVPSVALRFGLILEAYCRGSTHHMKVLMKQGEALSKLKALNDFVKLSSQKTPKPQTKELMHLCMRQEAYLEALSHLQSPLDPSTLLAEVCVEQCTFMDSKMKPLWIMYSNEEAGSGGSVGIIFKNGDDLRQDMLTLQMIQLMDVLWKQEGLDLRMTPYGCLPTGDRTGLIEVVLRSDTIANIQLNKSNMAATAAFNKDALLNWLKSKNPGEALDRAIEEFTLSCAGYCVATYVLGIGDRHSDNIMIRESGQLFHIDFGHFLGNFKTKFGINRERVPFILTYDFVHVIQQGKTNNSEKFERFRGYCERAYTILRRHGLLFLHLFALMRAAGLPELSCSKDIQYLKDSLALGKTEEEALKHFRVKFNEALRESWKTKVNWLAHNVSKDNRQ
Sequence of UniProt Q13362 (Q13362 whole entry, looked up): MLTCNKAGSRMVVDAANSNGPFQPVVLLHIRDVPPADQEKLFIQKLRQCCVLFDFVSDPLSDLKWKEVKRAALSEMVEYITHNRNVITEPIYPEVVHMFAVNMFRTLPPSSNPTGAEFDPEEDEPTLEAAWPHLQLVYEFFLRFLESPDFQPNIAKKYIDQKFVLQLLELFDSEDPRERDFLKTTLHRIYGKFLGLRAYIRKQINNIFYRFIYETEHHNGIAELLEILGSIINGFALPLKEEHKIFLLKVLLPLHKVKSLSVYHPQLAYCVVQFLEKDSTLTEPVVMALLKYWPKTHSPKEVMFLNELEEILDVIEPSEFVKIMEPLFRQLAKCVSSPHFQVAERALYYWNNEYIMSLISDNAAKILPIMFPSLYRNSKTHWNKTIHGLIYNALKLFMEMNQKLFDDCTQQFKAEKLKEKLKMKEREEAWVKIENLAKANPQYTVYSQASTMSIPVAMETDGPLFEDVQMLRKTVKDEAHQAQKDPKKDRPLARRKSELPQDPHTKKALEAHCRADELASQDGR
Sequence of UniProt Q12972 (Q12972 whole entry, looked up): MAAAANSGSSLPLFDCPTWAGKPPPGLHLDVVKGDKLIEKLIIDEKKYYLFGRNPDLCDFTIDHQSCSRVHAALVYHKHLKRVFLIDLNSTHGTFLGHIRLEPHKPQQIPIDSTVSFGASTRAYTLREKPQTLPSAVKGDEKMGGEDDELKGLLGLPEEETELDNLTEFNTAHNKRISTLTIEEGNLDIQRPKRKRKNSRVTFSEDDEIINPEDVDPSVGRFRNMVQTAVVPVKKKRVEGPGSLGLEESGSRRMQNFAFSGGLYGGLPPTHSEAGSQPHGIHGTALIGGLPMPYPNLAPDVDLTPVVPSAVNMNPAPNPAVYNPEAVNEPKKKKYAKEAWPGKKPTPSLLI
Sequence of UniProt Q96I23 (Q96I23 whole entry, looked up): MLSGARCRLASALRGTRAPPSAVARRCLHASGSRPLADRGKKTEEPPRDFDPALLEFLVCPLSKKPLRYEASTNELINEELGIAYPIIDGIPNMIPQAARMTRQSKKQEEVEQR
Sequence of UniProt O60825 (O60825 whole entry, looked up): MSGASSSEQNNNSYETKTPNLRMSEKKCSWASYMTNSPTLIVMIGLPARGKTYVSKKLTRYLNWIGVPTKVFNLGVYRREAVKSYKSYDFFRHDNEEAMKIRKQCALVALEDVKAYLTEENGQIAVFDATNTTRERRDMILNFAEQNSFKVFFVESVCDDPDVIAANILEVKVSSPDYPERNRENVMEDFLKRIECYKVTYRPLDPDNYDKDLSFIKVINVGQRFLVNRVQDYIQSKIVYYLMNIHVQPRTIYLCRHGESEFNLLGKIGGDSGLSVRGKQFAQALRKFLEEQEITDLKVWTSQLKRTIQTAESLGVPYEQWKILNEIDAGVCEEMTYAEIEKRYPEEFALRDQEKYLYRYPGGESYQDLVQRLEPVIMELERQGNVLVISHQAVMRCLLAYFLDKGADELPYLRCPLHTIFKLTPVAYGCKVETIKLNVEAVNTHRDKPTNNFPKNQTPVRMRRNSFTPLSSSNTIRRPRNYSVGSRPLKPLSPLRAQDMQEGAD
Sequence of UniProt Q96PU8 (Q96PU8 whole entry, looked up): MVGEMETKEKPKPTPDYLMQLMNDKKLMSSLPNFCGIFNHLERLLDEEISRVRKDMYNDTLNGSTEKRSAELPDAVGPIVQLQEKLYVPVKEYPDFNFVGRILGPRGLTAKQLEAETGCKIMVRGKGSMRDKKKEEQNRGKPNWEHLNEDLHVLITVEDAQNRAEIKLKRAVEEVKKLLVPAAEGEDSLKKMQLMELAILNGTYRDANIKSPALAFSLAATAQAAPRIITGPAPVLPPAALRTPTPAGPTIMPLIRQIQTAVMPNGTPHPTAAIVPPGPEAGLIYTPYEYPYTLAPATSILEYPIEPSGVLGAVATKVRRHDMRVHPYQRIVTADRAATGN
Sequence of UniProt P15735 (P15735 whole entry, looked up): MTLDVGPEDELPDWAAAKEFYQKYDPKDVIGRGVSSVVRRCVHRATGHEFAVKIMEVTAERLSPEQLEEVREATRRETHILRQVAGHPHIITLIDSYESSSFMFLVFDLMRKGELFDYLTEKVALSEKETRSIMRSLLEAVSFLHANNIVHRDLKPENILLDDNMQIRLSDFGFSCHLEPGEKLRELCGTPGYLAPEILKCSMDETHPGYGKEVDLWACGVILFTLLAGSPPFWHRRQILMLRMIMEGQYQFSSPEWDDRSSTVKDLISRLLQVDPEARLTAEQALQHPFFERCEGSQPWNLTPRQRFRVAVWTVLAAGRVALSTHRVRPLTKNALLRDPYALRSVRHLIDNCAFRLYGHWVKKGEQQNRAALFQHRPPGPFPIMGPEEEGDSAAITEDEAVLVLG

| Target | log2 fold change (lapatinib) | log2 fold change (pictilisib) | log2 fold change (crizotinib) | log2 fold change [1] | log2 fold change (duvelisib) | log2 fold change (gandotinib) | log2 fold change (tozasertib) | log2 fold change (doramapimod) | log2 fold change (bafetinib) | log2 fold change [2] | log2 fold change (nilotinib) | log2 fold change [3] | log2 fold change (dasatinib) | log2 fold change [4] | log2 fold change [5] | log2 fold change (quisinostat) | log2 fold change (tipifarnib) | log2 fold change [6] | log2 fold change [7] | log2 fold change [8] |
| --- | --- | --- | --- | --- | --- | --- | --- | --- | --- | --- | --- | --- | --- | --- | --- | --- | --- | --- | --- | --- |
| PPP2R5C isoform 5 (UniProt Q13362) | -0.03 | 0.01 | 0.004 | 0.069 | 0.02 | -0.08 | 0.054 | -0.005 | -0.001 | -0.036 | 0.016 | 0.003 | -0.053 | 0.022 | -0.005 | 0.016 | 0.074 | 0.032 | 0.059 | -0.019 |
| PIK3CD (UniProt O00329) | -0.043 | 0.142 | -0.037 | 0.035 | 0.477 (active) | 0.389 |  | 0.03 | -0.136 | -0.016 | 0.059 | 0.006 |  | 0.122 | 0.151 | -0.091 | -0.053 | 0.02 | 0.001 | 0.127 |
| PHKG2 (UniProt P15735) | -0.07 | -0.069 | 0.166 | 0 | -0.008 | 0.061 | -0.051 | 0.031 | 0.015 | -0.107 | -0.022 | 0.598 (active) | -0.03 | 0.046 | 0.037 | -0.069 | 0.038 | 0.979 (active) | -0.042 | -0.073 |
| PRKACB isoform 2 (UniProt P22694) | -0.063 | -0.042 | -0.018 | 0.141 | 0.024 | -0.071 | -0.001 | -0.023 | -0.04 | -0.131 | -0.076 | 0.818 (active) | 0.025 | 0.091 | -0.028 | -0.033 | -0.063 | 0.538 (active) | 0.177 | -0.025 |
| QKI (UniProt Q96PU8) | -0.002 | 0.015 | 0.047 | -0.212 (active) | -0.017 | 0.163 | -0.021 | -0.043 | -0.056 | 0.155 | -0.053 | 0.006 | -0.02 | 0.062 | -0.038 | -0.013 | -0.024 | 0.055 | -0.005 | -0.008 |
| PYURF (UniProt Q96I23) | 0.036 | -0.066 | 0.016 | 0.01 | 0.087 | -0.015 | -0.048 | 0.011 | 0.091 | 0.015 | -0.03 | 0.051 | 0.002 | 0.004 | 0.048 | 0.011 | -0.009 | -0.075 | -0.064 | -0.006 |
| PFKFB2 (UniProt O60825) | 0.006 | 0.001 | 0.017 | -0.016 | -0.015 | -0.035 | 0.038 | -0.018 | -0.07 | 0.01 | -0.04 | 0.011 | 0.017 | -0.043 | 0.014 | 0.024 | -0.011 | -0.046 | -0.003 | -0.009 |
| PPP1R8 (UniProt Q12972) | 0.025 | -0.008 | 0.021 | -0.236 | -0.035 | 0.108 | -0.014 | -0.011 | -0.01 | 0.091 | 0.004 | -0.011 | 0.03 | 0.034 | 0.025 | -0.023 | 0.013 | -0.007 | 0.01 | -0.024 |

Source: the supplement of paper PMC10849652
